Only some compounds are listed: those with a hit (about 8% of all), similar ones and a draw of the others.
Pyk2 oligo antag – blocks oligomerization of human Pyk2 in cells; Q14289; Q293 cells, Pyk2 FERM NanoBiT luminescence; active compounds read low; z-score (the deposit names both 25 µM and 10 µM); 99,000 tested, 0.83% active;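 active means Z-score of -3 or lower, scaled per plate to the spread of control and sample wells; inactive means z-score above -3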;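 further: negative z-score means lost luminescence so less FERM oligomerization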
Target sequence (Q14289 whole entry, looked up): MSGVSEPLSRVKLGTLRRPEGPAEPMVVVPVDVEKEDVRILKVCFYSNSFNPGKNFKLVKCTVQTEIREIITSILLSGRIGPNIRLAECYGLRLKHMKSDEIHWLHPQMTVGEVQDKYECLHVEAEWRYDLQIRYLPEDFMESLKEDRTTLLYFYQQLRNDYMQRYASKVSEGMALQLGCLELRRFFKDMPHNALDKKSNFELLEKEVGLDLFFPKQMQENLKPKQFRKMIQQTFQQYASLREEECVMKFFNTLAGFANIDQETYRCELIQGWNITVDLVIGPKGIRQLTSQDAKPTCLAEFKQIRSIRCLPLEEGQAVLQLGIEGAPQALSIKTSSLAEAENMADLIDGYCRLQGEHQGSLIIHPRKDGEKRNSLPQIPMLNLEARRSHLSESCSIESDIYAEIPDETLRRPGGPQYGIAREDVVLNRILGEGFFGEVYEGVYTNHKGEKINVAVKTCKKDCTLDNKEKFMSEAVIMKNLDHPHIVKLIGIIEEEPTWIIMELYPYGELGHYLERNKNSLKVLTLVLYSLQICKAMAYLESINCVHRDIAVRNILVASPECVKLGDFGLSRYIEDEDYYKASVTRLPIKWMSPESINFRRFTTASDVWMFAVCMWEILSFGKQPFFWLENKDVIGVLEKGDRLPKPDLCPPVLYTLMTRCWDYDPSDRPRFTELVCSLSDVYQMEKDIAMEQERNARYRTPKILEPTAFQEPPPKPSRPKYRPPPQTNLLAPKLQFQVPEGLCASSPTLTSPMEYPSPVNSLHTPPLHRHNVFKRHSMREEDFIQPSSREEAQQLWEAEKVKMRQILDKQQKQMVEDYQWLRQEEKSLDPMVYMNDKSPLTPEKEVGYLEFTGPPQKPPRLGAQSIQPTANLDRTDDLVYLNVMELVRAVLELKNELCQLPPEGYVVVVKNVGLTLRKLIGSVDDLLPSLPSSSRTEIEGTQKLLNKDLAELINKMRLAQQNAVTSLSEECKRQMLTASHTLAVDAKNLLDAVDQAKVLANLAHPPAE
PostGolgi ctrl – growth of the yeast control strain, post-Golgi counter-screen; efflux-deficient yeast background strain, growth absorbance A615, 16 h; inhibition, % at 10 µM; 98,000 tested, 5% active; AID 738
Cav3 T inh – blocks human Cav3.2 T-type calcium channel. Cav3.2-expressing cells, Fluo-4 calcium fluorescence FDSS; active compounds read low. B-score at 10 µM. 100,000 tested, 4% active. AID 449739;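 active means single-dose well whose peak fluorescence ratio is a statistical outlier from its plate by either plate-standardised score or position-corrected B-score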
PostGolgi yeast – growth inhibition of a yeast mutant, post-Golgi transport screen | post-Golgi transport phenotypic cell assay | inhibition, % at 10 µM | 98,000 tested, 0.9% active | AID 739;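 further: yeast cells grown in 1536-well plates; yeast grown about 18 h at 30C before absorbance read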
An asterisk follows results filed as active. Unless noted, no stated cut-off is given here; in the data, active means inhibition above about 30%; inactive means the rest.

What do the screens show for `O=C(Nc1ccncc1)c1cc(F)cc(F)c1`?
Pyk2 oligo antag: -0.32; PostGolgi ctrl: 3; Cav3 T inh: 0.16; PostGolgi yeast: -2

Results for O=S(=O)(Nc1cccc(CCc2ccccn2)c1)c1ccc2ccccc2c1 ?
Pyk2 oligo antag: 0.36; PostGolgi ctrl: 32*; Cav3 T inh: -4.4*; PostGolgi yeast: 6

What do the screens show for `Cc1ccc(S(=O)(=O)/N=C(\N)Nc2nc(C)c3ccc(C)cc3n2)cc1`?
Pyk2 oligo antag: -1.1; PostGolgi ctrl: 24; Cav3 T inh: -1.7; PostGolgi yeast: -3

What do the screens show for `CCn1c(SCC(=O)Nc2nc3ccc(OC)cc3s2)nc2c1c(=O)n(C)c(=O)n2C`?
Pyk2 oligo antag: -1.8; PostGolgi ctrl: 17; Cav3 T inh: -0.96; PostGolgi yeast: 3

Results for CC1CCN(S(=O)(=O)c2ccc3c(c2)C(=NO)c2cc(S(=O)(=O)N4CCC(C)CC4)ccc2-3)CC1 ?
Pyk2 oligo antag: -2.8; PostGolgi ctrl: -8; Cav3 T inh: -3.5; PostGolgi yeast: -3

Results for Cc1ccc(O)c(C(=O)CC(=O)c2cccc(F)c2)c1 ?
Pyk2 oligo antag: -0.84; PostGolgi ctrl: 34*; PostGolgi yeast: 8

How did Cc1cc(C(F)F)n2nc(C(=O)Nc3sc4c(c3C#N)CCC(C)C4)nc2n1 (configuration not stated) do in these assays?
Pyk2 oligo antag: 5.1; PostGolgi ctrl: 33*; Cav3 T inh: -3.1; PostGolgi yeast: 30*

What do the screens show for `COC(=O)c1c(NC(=O)COC(=O)Cn2cnc3ccccc32)sc2c1CCCC2`?
Pyk2 oligo antag: 0.23

What do the screens show for `Cc1ccc(OCc2nnc(SCC(=O)c3ccccc3)n2-c2ccccc2)cc1`?
Pyk2 oligo antag: -1.3; Cav3 T inh: -4.4*

Results for COc1cccc(NC(=O)C(NCCC(C)C)c2ccccc2)c1 (configuration not stated) ?
Pyk2 oligo antag: -0.67; PostGolgi ctrl: 8; Cav3 T inh: -6.2*; PostGolgi yeast: -6

What do the screens show for `Cc1ccc(S(=O)(=O)N2CCN(CC(=O)NC3CCCc4ccccc43)CC2)cc1C` (configuration not stated)?
Pyk2 oligo antag: -0.77; PostGolgi ctrl: 19; Cav3 T inh: -3.3; PostGolgi yeast: 2

Results for Cc1cccc(N2CCN(C(=O)c3c(C)nn(Cc4ccccc4Cl)c3C)CC2)c1C ?
Pyk2 oligo antag: 0.24; PostGolgi ctrl: 38*; Cav3 T inh: -5.5*; PostGolgi yeast: -3

Results for O=C(NC1CCCCC1)c1sc(=S)n2c1[nH]c(=O)c1ccccc12 ?
Pyk2 oligo antag: -3*; PostGolgi ctrl: 56*; Cav3 T inh: -6.3*; PostGolgi yeast: -3

What do the screens show for `CC(C)C1C(c2ccccc2)N(C)C(c2ccccc2)CC1(O)c1ccccc1` (configuration not stated)?
Pyk2 oligo antag: 0.01; PostGolgi ctrl: 33*; Cav3 T inh: -4.5; PostGolgi yeast: -11

How did CC(Sc1nnc(CNc2cccc3ccccc23)n1-c1ccccc1)C(=O)N/N=C/c1ccco1 (configuration not stated) do in these assays?
Pyk2 oligo antag: -0.55; PostGolgi ctrl: 10; Cav3 T inh: -1.6; PostGolgi yeast: 1

What do the screens show for `CCN(CCNC(=O)Nc1ccc(Cl)cc1)c1ccccc1`?
Pyk2 oligo antag: -0.07; PostGolgi ctrl: 25; Cav3 T inh: -2.1; PostGolgi yeast: -8

What do the screens show for `COc1ccc(N2CCN(C(=O)CSc3ccccc3)CC2)cc1`?
Pyk2 oligo antag: -0.03; PostGolgi ctrl: 13; Cav3 T inh: -0.25; PostGolgi yeast: -12

What do the screens show for `Fc1ccc(CSc2nc3ccccc3[nH]2)c2ccccc12`?
Pyk2 oligo antag: -1.1; PostGolgi ctrl: 47*; PostGolgi yeast: 2

Results for CCOC(=O)c1nnc(-c2ccc(C)cc2)nc1Oc1ccccc1Cl ?
Pyk2 oligo antag: 0.38; PostGolgi ctrl: 47*; PostGolgi yeast: -2

How did Cc1ccc2nc(C)cc(OCC(=O)O)c2c1 do in these assays?
Pyk2 oligo antag: 0.71; PostGolgi ctrl: 3; PostGolgi yeast: 44*

What do the screens show for `COc1ccc(NCc2n[nH]c(=O)c3ccccc23)cc1`?
Pyk2 oligo antag: -0.5; PostGolgi ctrl: 32*; Cav3 T inh: 0.68; PostGolgi yeast: -4

Results for CC(CNC(=O)CC(C)(C)C)NC(=O)CC(C)(C)C (configuration not stated) ?
Pyk2 oligo antag: -0.13; Cav3 T inh: -0.13

What do the screens show for `COC(=O)c1sc(NC(=O)CCCn2nc([N+](=O)[O-])cc2C)c(C(=O)OC)c1C`?
Pyk2 oligo antag: 0.1

How did N#C/C(=N\Nc1ccccc1Cl)C(=O)c1ccccc1 do in these assays?
Pyk2 oligo antag: -1.2; PostGolgi ctrl: 48*; PostGolgi yeast: -3

Results for FC(F)C(F)(F)C(F)(F)C(F)(F)c1cc(-c2ccccc2)n[nH]1 ?
Pyk2 oligo antag: -3.4*; PostGolgi ctrl: 46*; Cav3 T inh: -1.8; PostGolgi yeast: 1

What do the screens show for `O=C(/C=C(\O)c1ccc(Cl)cc1)C(=O)NNC(=O)C(O)(c1ccccc1)c1ccccc1`?
Pyk2 oligo antag: -0.92; PostGolgi ctrl: 24; Cav3 T inh: -8.6*; PostGolgi yeast: 15

What do the screens show for `Cc1c(C(=O)NCC2CCCO2)oc2ccc(S(=O)(=O)N3CCCC3)cc12` (configuration not stated)?
Pyk2 oligo antag: 0; PostGolgi ctrl: 10; Cav3 T inh: 0.93; PostGolgi yeast: -2

Results for O=C(CCNC(=O)c1ccccc1)Oc1ccc([N+](=O)[O-])cc1 ?
Pyk2 oligo antag: -0.13

How did O=C(CSc1nnc(-c2ccco2)n1Cc1ccccc1)c1ccccc1 do in these assays?
Pyk2 oligo antag: -0.29; PostGolgi ctrl: 13; Cav3 T inh: -3.6; PostGolgi yeast: 0

What do the screens show for `Cc1ccc(S(=O)(=O)N2CN(Cc3ccco3)c3nc4ccccc4nc32)cc1C`?
Pyk2 oligo antag: 0.55; PostGolgi ctrl: 32*; Cav3 T inh: -2.2; PostGolgi yeast: -1

What do the screens show for `Cc1ccc(Cn2ncc3c(N4CCOCC4)ncnc32)cc1`?
Pyk2 oligo antag: 0.7; PostGolgi ctrl: 7; Cav3 T inh: 0.81; PostGolgi yeast: -3

Results for CCOC(=O)Cc1csc(NC(=O)CSc2nnnn2-c2ccc(F)cc2)n1 ?
Pyk2 oligo antag: -0.37; PostGolgi ctrl: -1; Cav3 T inh: -4.5*; PostGolgi yeast: -2

How did COc1ccc(NC(=O)CSc2ccc(C)cc2)cc1 do in these assays?
Pyk2 oligo antag: 1.6; Cav3 T inh: -1.3

What do the screens show for `CCN(Cc1nc2ccccc2c(=O)[nH]1)Cc1cc(=O)oc2cc(OC)ccc12`?
Pyk2 oligo antag: 0.75; PostGolgi ctrl: 3; Cav3 T inh: 2.3; PostGolgi yeast: 1

Results for C#CCn1c(S(=O)(=O)Cc2ccccc2Cl)nc(-c2ccccc2)c1-c1ccccc1 ?
Pyk2 oligo antag: -3.5*; PostGolgi ctrl: 12; Cav3 T inh: -7.2*; PostGolgi yeast: 15

What do the screens show for `O=C(CSc1nc2ccccc2c(=O)[nH]1)N1CCN(S(=O)(=O)c2ccccc2)CC1`?
Pyk2 oligo antag: 1; PostGolgi ctrl: 0; Cav3 T inh: -0.59; PostGolgi yeast: -5
